The values below come from PubChem BioAssay AID652054 (National Center for Advancing Translational Sciences (NCATS), 2013).

SMILES strings stand for the structures. Screen size: about 360,000 compounds; about 9,100 (2.5%) were called active. Not shown: some 4% with an inconclusive outcome. This is one part of a sample in which actives are shown more often than they occur. Values without a mark were called inactive. No stated cut-off is given here; in the data, active means max response below about -50%; inconclusive means no clear call, values can overlap the other calls; inactive means above that.
On the % scale 0 is the no-effect control and ±100 the full control effect.

Chain of D(3) dopamine receptor (Homo sapiens) (P35462 whole entry, looked up): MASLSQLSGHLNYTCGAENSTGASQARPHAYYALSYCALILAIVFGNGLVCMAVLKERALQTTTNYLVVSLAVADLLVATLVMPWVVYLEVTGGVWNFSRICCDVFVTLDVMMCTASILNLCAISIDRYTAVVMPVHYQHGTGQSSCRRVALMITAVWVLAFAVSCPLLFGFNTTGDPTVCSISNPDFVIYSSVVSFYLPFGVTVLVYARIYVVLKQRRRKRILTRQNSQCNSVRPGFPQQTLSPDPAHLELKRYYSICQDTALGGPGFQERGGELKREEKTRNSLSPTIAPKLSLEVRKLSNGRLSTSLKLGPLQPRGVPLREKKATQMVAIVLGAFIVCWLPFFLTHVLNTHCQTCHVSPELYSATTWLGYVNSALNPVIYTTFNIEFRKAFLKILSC

The target of this assay is D(3) dopamine receptor (Homo sapiens) (UniProt P35462). Briefly: qHTS of D3 Dopamine Receptor Antagonist: qHTS. The following applies: D3R cells, DiscoveRx beta-arrestin luminescence, antagonist mode; hits give low values. The source says:
D3 DARs represent a very important target for the treatment of several neuropsychiatric disorders. Indeed, one of the most promising therapeutic applications for the D3 DAR is in the area of addiction and related disorders. […] These findings have been observed with a number of addictive substances including cocaine, amphetamine, nicotine, and alcohol. […] Antagonism of the D3 DAR may also be therapeutic in the treatment of schizophrenia or psychosis. […] Since the D3 DAR is expressed in areas of the CNS associated with the control of mood and emotion, it has been hypothesized that selective antagonism of the D3 DAR may be effective in treating psychosis without inducing the motor side effects typically seen with D2 DAR antagonists.
This part of the project aims to discover novel antagonist.
NIH Chemical Genomics Center [NCGC]
NIH Molecular Libraries Probe Centers Network [MLPCN]
Assay Submitter (PI): David Sibley, NINDS
Freshly passaged cells are plated in 1536 well white, solid bottom plates at a density of 1500 cells/well in 3microl of complete media. After an overnight incubation at 37 degrees C in 5% CO2, cells are loaded with 23nl of test compound from the compound library (as well as dopamine controls) using a 1536 pintool and incubated at 37 degrees C for 90 minutes. Two microliters of DiscoveRx reagent is then added to all cells, and they are incubated for an additional 30 - 60 minutes at room temperature. Following incubation, luminescence is measured on a ViewLux CCD-based luminometer reader using a 20 sec exposure time.
Regarding `COC(=O)C1(C(=O)OC)C[C@H](c2ccccc2)N(Cc2ccccc2OC)[C@@H]1c1ccccc1`, the max response, negative = inhibition is -25.4%.

For the molecule `COc1ccc(/C=N/N=C/c2c[nH]c(=O)c(C#N)c2Nc2ccccc2)cc1`, the max response, negative = inhibition was 23.9%.

With `Cc1sc2ccccc2c1CNC[C@H]1O[C@@H](n2ccc(=O)[nH]c2=O)[C@H](O)[C@@H]1O`, the max response, negative = inhibition was 23.7%.

Consider `OCCC1CN(Cc2cccc(OC3CCCC3)c2)CCN1Cc1ccsc1` (stereo not given), for which the max response, negative = inhibition was -81.9% (active).

As for `C[N+](C)(C)CCNC(=O)c1c[nH]c2ccccc12`, the max response, negative = inhibition is 0%.

In the case of `COc1cccc(NC(=O)C2(C)CCN2Cc2ccccc2Cl)c1` (stereo not given), the max response, negative = inhibition was 9.45%.

For the molecule `COC(=O)C[C@H]1C[C@@H]2c3cc(N(C)C)ccc3O[C@@H]2[C@H](CO)O1`, the max response, negative = inhibition was 17%.

With `O=C(CNC(=O)N1CC(=O)Nc2ccccc21)Nc1ccc(Br)cc1F`, the max response, negative = inhibition is 0%.

As to `COc1ccc(C(CNC(=O)COc2ccc([N+](=O)[O-])cc2)N2CCCCC2)cc1` (stereo not given), the max response, negative = inhibition is -74.5% (active).

`CCn1c(=S)[nH]c2sc3c(c2c1=O)CCCCC3`: the max response, negative = inhibition was -15.3%.

Turning to `O=C(Nc1ccc2c(c1)OCCO2)C1c2ccccc2OCC(=O)N1Cc1ccccn1` (stereo not given), the max response, negative = inhibition was 33.3%.

For `CCOC(=O)[C@H]1Nc2ccc(Cl)cc2[C@@H]2[C@H]1C1CC(c3ccccc31)N2C(=O)OCc1ccccc1` (stereo not given in full), the max response, negative = inhibition was -1.57%.

As for `COc1ccc(-c2nc(CS(=O)(=O)CC(=O)NCc3cccc(Br)c3)c(C)o2)cc1`, the max response, negative = inhibition was 8.07%.

On to `COc1ccccc1N1CCN(Cc2cc(OC)c3c(c2)OCO3)CC1`, for which the max response, negative = inhibition was -91.2% (active).

Consider `Cc1cccc(CN2CCN(C3CN(Cc4ccccc4)S(=O)(=O)C3)CC2)c1` (stereo not given), for which the max response, negative = inhibition is -8.28%.

For the molecule `COc1cccc(S(=O)(=O)NCc2ccc(C(=O)NCc3ccccn3)cc2)c1`, the max response, negative = inhibition was 8.72%.

Regarding `C/C(=N\NC(=O)Cc1ccc(Cl)cc1)c1ccccn1`, the max response, negative = inhibition is -93.2% (active).

Take `CCC1CCCCN1C(=S)Nc1ccc(C(C)=O)cc1` (stereo not given): the max response, negative = inhibition was 4%.

Turning to `O=C1CCC(=O)N1CCC(=O)N(C(=O)NC1CCCCC1)C1CCCCC1`, the max response, negative = inhibition was 14.6%.

`Cc1ccc(NC(=S)N(CCCN2CCC(C)CC2)Cc2ccco2)cc1`: the max response, negative = inhibition is -63.3% (active).

Regarding `CCN1C(=O)[C@H]2[C@@H](c3ccccc3)N[C@]3(CCCN(Cc4ccc(C)cc4)C3=O)[C@H]2C1=O`, the max response, negative = inhibition was -7.93%.

For the molecule `Cc1cc2oc(C(=O)Nc3c(C)n(C)n(-c4ccccc4)c3=O)c(C)c2cc1Cl`, the max response, negative = inhibition was -21.8%.

`C[C@@H]1CN([C@@H](C)CO)C(=O)c2cc(Br)cnc2O[C@@H]1CN(C)C(=O)C1CCCCC1`: the max response, negative = inhibition is 22.5%.

With `O=C(COc1cccc(-n2cnnn2)c1)NCCC1=CCCCC1`, the max response, negative = inhibition is -5.35%.

With `COc1ccc(CNC(=O)CN2CCC(n3nnc4cc(F)ccc43)CC2)cc1`, the max response, negative = inhibition is -83.8% (active).

Turning to `CC(=O)NC(c1ccccc1)c1nc(-c2ccccc2C)cs1` (stereo not given), the max response, negative = inhibition was -13.7%.

Turning to `Cc1[nH]c2ccccc2c1C(=O)CN1CC(C)CC(C)C1` (stereo not given), the max response, negative = inhibition is -3.3%.

With `CC(C)n1ncc2c(C(=O)N3CCN(Cc4cccs4)CC3)cc(C3CC3)nc21`, the max response, negative = inhibition was -22.9%.

As to `COc1ccc(C(C)(O)c2nc(-c3ccc(C)c(C)c3)cs2)cc1` (stereo not given), the max response, negative = inhibition is -20.6%.

`CC(=O)c1cccc(S(=O)(=O)N2CCC(n3nnc4cc(F)ccc43)CC2)c1`: the max response, negative = inhibition is -14.5%.

For `Nc1cc(OC(=O)c2ccccc2Br)nn1S(=O)(=O)c1ccccc1`, the max response, negative = inhibition was -73.2% (active).

For the molecule `Cc1sc2nc(-c3ccccc3F)oc(=O)c2c1C`, the max response, negative = inhibition was 0%.

As for `COc1ccc(-c2ccc(CN3C(C(C)C)C(=O)N(Cc4cn(CC5CCCCC5)nn4)CCS3(=O)=O)cc2)cn1` (stereo not given), the max response, negative = inhibition is 14.3%.

As to `CC1CCN(c2ccc([N+](=O)[O-])cc2C(N)=O)CC1`, the max response, negative = inhibition is 10.9%.

With `Cc1c(NC(=O)c2cc(-c3ccc(Br)cc3)on2)c(=O)n(-c2ccccc2)n1C`, the max response, negative = inhibition is -15%.

Consider `O=C(Nc1ccccc1Cl)/C(Cl)=C(\Cl)S(=O)c1ccccc1` (stereo not given), for which the max response, negative = inhibition was -94.9% (active).

As to `COc1cc(NC(=O)NCC2CCN(Cc3ccc(C)cc3)CC2)cc(OC)c1OC`, the max response, negative = inhibition is -16.2%.

Regarding `Cc1ccc(-c2cnc(C(O)c3cc(Cl)cc(Cl)c3)[nH]2)cc1` (stereo not given), the max response, negative = inhibition is 17.6%.

With `COc1ccccc1CC1(C)C(=O)Nc2ccc(OC(F)(F)F)cc21` (stereo not given), the max response, negative = inhibition was -16.9%.

With `Cn1c(C(=O)NCCCN2CCN(c3cccc(Cl)c3)CC2)cc2c(=O)n(C)c3ccccc3c21`, the max response, negative = inhibition was -103% (active).

Take `CC(=O)NC(c1ccccc1)c1nc(-c2cccc(C(C)C)c2)cs1` (stereo not given): the max response, negative = inhibition was 20.2%.

`Cn1c(-c2ccc(F)cc2)cnc1SCC(=O)NNC(=O)Cc1ccccc1`: the max response, negative = inhibition was -14.6%.

As to `Cc1ccc(C)c(OCC(=O)NNC(=O)C2CCC2)c1`, the max response, negative = inhibition was 1.58%.

In the case of `Cc1ccc(N(C(=O)c2ccc(S(=O)(=O)N(C)C)cc2)C2C=CS(=O)(=O)C2)cc1` (stereo not given), the max response, negative = inhibition is -16.5%.

For `O=C(NC1CCCC1)C1c2ccccc2OCC(=O)N1Cc1ccccc1` (stereo not given), the max response, negative = inhibition was 4.78%.

`O=C(Nc1cccc2cccnc12)c1ccc2sc([C@H]3C[C@H](O)[C@@H](CO)O3)nc2c1`: the max response, negative = inhibition is 119%.

For the molecule `CCOCCCNCc1cc(Br)ccc1OCC`, the max response, negative = inhibition is 4.27%.

Turning to `O=C1OCCOC2CCCc3oc(-c4ccccc4)c1c32` (stereo not given), the max response, negative = inhibition is -1.49%.

With `CC(C)c1cccc(C(C)C)c1Nc1cn[nH]c1`, the max response, negative = inhibition was 157%.

As for `COc1ccc(CN2CCN(Cc3ccc(OC)c(OC)c3OC)CC2)cc1`, the max response, negative = inhibition is -14%.

For the molecule `CC1=C(C(=O)Nc2cccc(C(=O)NCC(C)c3ccccc3)c2)SCCO1` (stereo not given), the max response, negative = inhibition is 104%.

In the case of `Nc1c(C(=O)c2cccs2)sc2nsc(SCCN3CCCCC3)c12`, the max response, negative = inhibition is -51.8% (active).

As for `COc1ccc(C(CNC(=O)c2ccc(OCc3cscn3)cc2)N2CCCC2)cc1` (stereo not given), the max response, negative = inhibition was -19.8%.

Regarding `COC(=O)c1c(NC(=O)c2c(Cl)cnn2C)sc(C)c1C`, the max response, negative = inhibition was 11.6%.

`COC(=O)CN1C(=O)C(O)=C(C(C)=O)C1c1ccc([N+](=O)[O-])cc1` (stereo not given): the max response, negative = inhibition was -23.2%.
